Assays:
Assay in all cases: DAPPL (digital affinity profiling via proximity ligation, sequencing); 10 mM Tris-HCl pH 7.5, 50 mM NaCl, 1 mM DTT, 4% glycerol, room temperature, 30 min; GST-TFs on glutathione beads, 16-mer random dsDNA library, 0.1% formaldehyde crosslink after washing; high values mean tight binding
Conditions in all cases: protein: recombinant; tags: N-terminal GST; dsDNA, one strand shown
[1] = biological target: T1, ERF (Homo sapiens, UniProt P50548 1-548)
T1 sequence: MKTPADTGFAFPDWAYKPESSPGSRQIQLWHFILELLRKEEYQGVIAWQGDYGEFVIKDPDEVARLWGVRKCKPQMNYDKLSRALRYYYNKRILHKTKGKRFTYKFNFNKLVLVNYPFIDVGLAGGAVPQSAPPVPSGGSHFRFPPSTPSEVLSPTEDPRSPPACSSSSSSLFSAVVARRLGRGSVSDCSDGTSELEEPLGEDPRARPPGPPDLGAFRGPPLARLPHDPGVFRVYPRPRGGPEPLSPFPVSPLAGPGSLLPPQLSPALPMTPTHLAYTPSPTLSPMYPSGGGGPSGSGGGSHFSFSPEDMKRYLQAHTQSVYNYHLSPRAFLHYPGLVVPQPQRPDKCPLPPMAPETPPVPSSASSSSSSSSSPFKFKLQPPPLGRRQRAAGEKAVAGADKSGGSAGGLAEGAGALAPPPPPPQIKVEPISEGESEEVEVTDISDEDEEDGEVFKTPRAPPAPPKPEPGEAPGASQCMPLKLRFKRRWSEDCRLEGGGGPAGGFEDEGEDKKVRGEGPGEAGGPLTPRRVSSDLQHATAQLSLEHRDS
Method in brief: (§1)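 Pools of DNA-barcoded human transcription factors, expressed in yeast as GST fusions on glutathione beads and combined with a tag-only sample, were incubated with 200 nmole of a 16-mer random double-stranded DNA library. Incubation took 30 min at room temperature in Tris/NaCl/DTT/glycerol buffer and was followed by washing, 0.1% formaldehyde crosslinking, proximity ligation (BsaI/T4 ligase, 1 h, 37 °C), PCR amplification and sequencing on an Illumina NextSeq500. Binding signal is the ratio of a hexamer's read frequency for a factor to its frequency for the tag-only sample.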

[2] = biological target: T2, ETS2 (Homo sapiens, UniProt P15036 1-469)
T2 sequence: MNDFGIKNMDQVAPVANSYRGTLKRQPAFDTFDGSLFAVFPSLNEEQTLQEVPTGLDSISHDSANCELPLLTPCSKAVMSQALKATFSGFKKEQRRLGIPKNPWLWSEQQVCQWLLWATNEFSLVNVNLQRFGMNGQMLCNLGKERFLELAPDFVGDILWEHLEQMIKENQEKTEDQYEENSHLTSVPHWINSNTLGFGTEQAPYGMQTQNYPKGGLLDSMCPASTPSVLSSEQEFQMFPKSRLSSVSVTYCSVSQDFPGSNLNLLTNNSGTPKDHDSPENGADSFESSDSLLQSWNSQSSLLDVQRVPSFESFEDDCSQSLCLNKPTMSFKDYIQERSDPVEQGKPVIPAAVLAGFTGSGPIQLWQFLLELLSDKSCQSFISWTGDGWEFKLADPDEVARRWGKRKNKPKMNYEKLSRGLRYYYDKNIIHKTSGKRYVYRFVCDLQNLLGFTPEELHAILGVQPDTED
Method in brief: as §1

[3] = biological target: T3, SPDEF (Homo sapiens, UniProt O95238 1-335)
T3 sequence: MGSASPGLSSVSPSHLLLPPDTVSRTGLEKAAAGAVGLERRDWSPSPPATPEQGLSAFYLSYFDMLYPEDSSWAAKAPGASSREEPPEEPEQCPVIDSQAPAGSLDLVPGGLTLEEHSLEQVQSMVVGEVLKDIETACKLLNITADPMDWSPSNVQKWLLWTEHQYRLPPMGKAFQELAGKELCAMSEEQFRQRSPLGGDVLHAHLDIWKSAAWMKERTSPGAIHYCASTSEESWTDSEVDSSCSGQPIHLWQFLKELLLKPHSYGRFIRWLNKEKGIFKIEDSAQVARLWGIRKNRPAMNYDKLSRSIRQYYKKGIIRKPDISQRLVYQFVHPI
Method in brief: as §1

[4] = biological target: T4, ETV7 (Homo sapiens, UniProt Q9Y603 1-341)
T4 sequence: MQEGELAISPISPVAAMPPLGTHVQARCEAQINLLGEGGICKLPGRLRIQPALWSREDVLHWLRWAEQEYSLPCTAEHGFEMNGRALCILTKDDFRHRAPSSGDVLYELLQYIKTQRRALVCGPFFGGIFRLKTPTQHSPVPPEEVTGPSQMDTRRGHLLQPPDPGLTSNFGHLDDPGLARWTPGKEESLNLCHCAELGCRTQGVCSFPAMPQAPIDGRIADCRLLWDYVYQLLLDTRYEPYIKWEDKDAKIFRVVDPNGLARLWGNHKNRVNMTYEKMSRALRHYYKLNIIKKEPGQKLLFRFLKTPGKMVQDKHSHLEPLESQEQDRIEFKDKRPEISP
Method in brief: as §1

[5] = biological target: T5, ELF5 (Homo sapiens, UniProt Q9UKW6-2 1-255)
T5 sequence: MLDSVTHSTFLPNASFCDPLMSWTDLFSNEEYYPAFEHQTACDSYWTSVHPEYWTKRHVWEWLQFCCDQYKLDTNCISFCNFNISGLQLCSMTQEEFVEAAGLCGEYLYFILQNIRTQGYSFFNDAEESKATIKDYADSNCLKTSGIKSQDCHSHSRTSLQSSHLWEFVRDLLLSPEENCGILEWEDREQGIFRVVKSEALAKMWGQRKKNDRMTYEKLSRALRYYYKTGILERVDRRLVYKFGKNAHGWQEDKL
Method in brief: as §1

[6] = biological target: T6, ETV3 (Homo sapiens, UniProt P41162-2 1-143)
T6 sequence: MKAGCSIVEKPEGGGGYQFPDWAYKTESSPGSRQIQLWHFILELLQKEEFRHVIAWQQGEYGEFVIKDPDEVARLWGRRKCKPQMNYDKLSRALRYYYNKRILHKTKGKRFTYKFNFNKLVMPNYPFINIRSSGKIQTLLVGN
Method in brief: as §1

[7] = biological target: ETV6 (Homo sapiens, UniProt P41212 1-452)
Sequence of ETV6 (P41212 whole entry): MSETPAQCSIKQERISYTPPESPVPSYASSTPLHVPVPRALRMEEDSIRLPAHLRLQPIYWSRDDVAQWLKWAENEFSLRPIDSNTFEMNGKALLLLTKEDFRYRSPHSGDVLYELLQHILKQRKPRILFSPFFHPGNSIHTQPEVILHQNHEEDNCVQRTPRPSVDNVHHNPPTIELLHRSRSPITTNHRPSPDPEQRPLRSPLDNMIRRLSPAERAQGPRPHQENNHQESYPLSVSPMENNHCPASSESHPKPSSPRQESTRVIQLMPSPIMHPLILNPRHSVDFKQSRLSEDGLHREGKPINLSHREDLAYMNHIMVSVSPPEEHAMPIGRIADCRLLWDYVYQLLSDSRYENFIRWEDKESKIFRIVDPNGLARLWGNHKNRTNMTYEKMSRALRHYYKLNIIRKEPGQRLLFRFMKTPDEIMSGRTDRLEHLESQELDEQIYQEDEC
Method in brief: as §1

| Sequence | binding signal [1] | binding signal [2] | binding signal [3] | binding signal [4] | binding signal [5] | binding signal [6] | binding signal [7] |
| --- | --- | --- | --- | --- | --- | --- | --- |
| AGTTAA | 1.1 fold enrichment (6-mer frequency, TF over GST control) | 1.06 fold enrichment (6-mer frequency, TF over GST control) | 1.01 fold enrichment (6-mer frequency, TF over GST control) | 1.01 fold enrichment (6-mer frequency, TF over GST control) | 1.03 fold enrichment (6-mer frequency, TF over GST control) | 1.13 fold enrichment (6-mer frequency, TF over GST control) | 1.11 fold enrichment (6-mer frequency, TF over GST control) |
| CAGAAT | 1 fold enrichment (6-mer frequency, TF over GST control) |  | 1.06 fold enrichment (6-mer frequency, TF over GST control) |  | 1.02 fold enrichment (6-mer frequency, TF over GST control) |  | 1.02 fold enrichment (6-mer frequency, TF over GST control) |
| AAGGTT | 1.01 fold enrichment (6-mer frequency, TF over GST control) | 1.08 fold enrichment (6-mer frequency, TF over GST control) | 1.02 fold enrichment (6-mer frequency, TF over GST control) | 1.15 fold enrichment (6-mer frequency, TF over GST control) | 1.1 fold enrichment (6-mer frequency, TF over GST control) | 1.07 fold enrichment (6-mer frequency, TF over GST control) | 1 fold enrichment (6-mer frequency, TF over GST control) |
| TTTGAG | 1.13 fold enrichment (6-mer frequency, TF over GST control) | 1.08 fold enrichment (6-mer frequency, TF over GST control) | 1.04 fold enrichment (6-mer frequency, TF over GST control) | 1.1 fold enrichment (6-mer frequency, TF over GST control) | 1.03 fold enrichment (6-mer frequency, TF over GST control) | 1.22 fold enrichment (6-mer frequency, TF over GST control) | 1.02 fold enrichment (6-mer frequency, TF over GST control) |
| AGGTTT | 1.13 fold enrichment (6-mer frequency, TF over GST control) | 1.01 fold enrichment (6-mer frequency, TF over GST control) | 1.02 fold enrichment (6-mer frequency, TF over GST control) | 1.08 fold enrichment (6-mer frequency, TF over GST control) | 1.04 fold enrichment (6-mer frequency, TF over GST control) | 1.11 fold enrichment (6-mer frequency, TF over GST control) | 1.03 fold enrichment (6-mer frequency, TF over GST control) |
| GTTCGA | 1.23 fold enrichment (6-mer frequency, TF over GST control) | 1.12 fold enrichment (6-mer frequency, TF over GST control) | 1.01 fold enrichment (6-mer frequency, TF over GST control) | 1.13 fold enrichment (6-mer frequency, TF over GST control) |  | 1.06 fold enrichment (6-mer frequency, TF over GST control) | 1.02 fold enrichment (6-mer frequency, TF over GST control) |
| GCCCAT | 1.05 fold enrichment (6-mer frequency, TF over GST control) | 1 fold enrichment (6-mer frequency, TF over GST control) |  |  | 1.01 fold enrichment (6-mer frequency, TF over GST control) | 1.01 fold enrichment (6-mer frequency, TF over GST control) |  |
| CATGAA | 1.02 fold enrichment (6-mer frequency, TF over GST control) | 1.07 fold enrichment (6-mer frequency, TF over GST control) | 1.03 fold enrichment (6-mer frequency, TF over GST control) |  | 1.04 fold enrichment (6-mer frequency, TF over GST control) | 1.14 fold enrichment (6-mer frequency, TF over GST control) |  |
| CCTAGA | 1.05 fold enrichment (6-mer frequency, TF over GST control) | 1.05 fold enrichment (6-mer frequency, TF over GST control) | 1.01 fold enrichment (6-mer frequency, TF over GST control) |  |  |  |  |
| GCAATA | 1.03 fold enrichment (6-mer frequency, TF over GST control) | 1.04 fold enrichment (6-mer frequency, TF over GST control) | 1.04 fold enrichment (6-mer frequency, TF over GST control) | 1.08 fold enrichment (6-mer frequency, TF over GST control) |  | 1.04 fold enrichment (6-mer frequency, TF over GST control) | 1.03 fold enrichment (6-mer frequency, TF over GST control) |
| TAAAGC | 1.13 fold enrichment (6-mer frequency, TF over GST control) | 1.05 fold enrichment (6-mer frequency, TF over GST control) |  | 1.04 fold enrichment (6-mer frequency, TF over GST control) | 1.01 fold enrichment (6-mer frequency, TF over GST control) | 1.1 fold enrichment (6-mer frequency, TF over GST control) | 1.02 fold enrichment (6-mer frequency, TF over GST control) |
| AATCCA | 1.11 fold enrichment (6-mer frequency, TF over GST control) | 1.14 fold enrichment (6-mer frequency, TF over GST control) | 1.07 fold enrichment (6-mer frequency, TF over GST control) | 1.14 fold enrichment (6-mer frequency, TF over GST control) | 1.05 fold enrichment (6-mer frequency, TF over GST control) | 1.03 fold enrichment (6-mer frequency, TF over GST control) | 1.11 fold enrichment (6-mer frequency, TF over GST control) |
| GGCTTG | 1.01 fold enrichment (6-mer frequency, TF over GST control) | 1.06 fold enrichment (6-mer frequency, TF over GST control) |  | 1.14 fold enrichment (6-mer frequency, TF over GST control) |  |  |  |
| TCGTAC | 1.01 fold enrichment (6-mer frequency, TF over GST control) | 1.07 fold enrichment (6-mer frequency, TF over GST control) | 1.06 fold enrichment (6-mer frequency, TF over GST control) | 1.15 fold enrichment (6-mer frequency, TF over GST control) | 1.02 fold enrichment (6-mer frequency, TF over GST control) | 1.02 fold enrichment (6-mer frequency, TF over GST control) | 1.08 fold enrichment (6-mer frequency, TF over GST control) |

Reference: paper PMC7862700, “An all-to-all approach to the identification of sequence-specific readers for epigenetic DNA modifications on cytosine”
